One assay has as its system Klebsiella pneumoniae. The settings on record: Concentration 32 ug.mL-1; ASSAY_TEST Inhibition of Bacterial Growth; detection method Absorption (OD600); MEDIA CAMHB; plate type 384well; NBS; CORNING #3640; time 18 hr.
The next assay has as its system Candida albicans. The conditions noted are these: 32 ug/mL.
The next assay concerns Cryptococcus neoformans. The settings on record: Concentration 32 ug.mL-1; ASSAY_TEST Inhibition of Fungal Growth; detection method Resazurin; Absorption (OD600-OD570); plate type 384well; NBS; CORNING #3640. Background: Resazurin is reduced to fluorescent resorufin, in cell work by metabolically active cells.

Each structure is given as a SMILES string. Results with a measured potency or affinity are listed apart.

One may read the Inhibition as the drop in the measured response relative to a control, in per cent.

As to `COc1ccc(-c2cc(-c3cc4ccc(F)cc4nc3Cl)cc(=O)[nH]2)cc1`, the Inhibition with Klebsiella pneumoniae was -16.09%; in the assay on Candida albicans, 1.94%; with Cryptococcus neoformans it was -21.89%.

For `Cc1ccc(/C=C(\C#N)C(=O)c2ccccc2)cc1`, the Inhibition with Klebsiella pneumoniae is 11.17%; with Candida albicans, 1.76%; in the assay with Cryptococcus neoformans it was -10.05%.

Take `Cc1ccc(C2CC2(N)C(=O)O)cc1.Cl` (centres undefined): the Inhibition in the assay with Klebsiella pneumoniae was 13.97%; with Candida albicans, 1.46%; with Cryptococcus neoformans it was -7.69%.

On to `CCOC(=O)c1c(C)nc(N)c(C#N)c1-c1cccs1`, for which the Inhibition was -1.63% in the assay on Klebsiella pneumoniae, 2.63% in the assay with Candida albicans and -31.89% with Cryptococcus neoformans.

Turning to `Cl.N#Cc1c(Cl)nc(N)nc1NCCO`, the Inhibition in the assay with Klebsiella pneumoniae came to 6.6%; in the assay with Candida albicans, 1.9%; in the assay on Cryptococcus neoformans, 8.33%.

Regarding `Cc1n[nH]c2c1C(c1ccc([N+](=O)[O-])cc1)C(C#N)=C(N)O2` (centres undefined), the figures for the Inhibition in the assay on Klebsiella pneumoniae, with Candida albicans and in the assay on Cryptococcus neoformans were -7.74%, 3.15% and -4.51%, respectively.

Take `COc1nc2nc3c(c(N)c2cc1C#N)CN(Cc1ccccc1)CC3`: the figures for the Inhibition with Klebsiella pneumoniae, in the assay with Candida albicans and in the assay on Cryptococcus neoformans were 8.31%, 1.24% and -69.67%, respectively.

Turning to `NNC(=O)c1cc2ccccc2n1Cc1ccccc1`, the results for the Inhibition in the assay with Klebsiella pneumoniae, in the assay on Candida albicans and in the assay with Cryptococcus neoformans were -14.14%, -0.41% and -2.53%, respectively.

These data come from ChEMBL document CHEMBL4513135, “CO-ADD screening of IQOG CSIS (Spain) compounds”.
